Out of some 330,000 compounds screened, about 4,900 (1.5%) were called active. The sample holds actives, similar compounds and a random draw of the others, so the mix is not that of the screen. Values without a mark were called inactive.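 How the source made its calls: active means inhibition above the mean inhibition across the screen plus 3 SD (cut at about 25% in these data); inactive means the rest.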

The term inhibition denotes the relative decrease from the control value, in per cent.

The experiment deals with Platelet-activating factor acetylhydrolase (Homo sapiens) (UniProt Q13093). The experiment is described as follows: inhibition of plasma PAF acetylhydrolase – biochemical, fluorescence polarization, human, primary screen (AID 463082).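 Further: inhibitors block binding of the rhodamine activity-based probe so polarization drops; 0% = enzyme with DMSO and 100% = wells lacking pPAFAH.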 To be noted: recombinant pPAFAH, FP-rhodamine probe fluorescence polarization; at 3.39 µM; active compounds read high. (In fluorescence polarisation assays a small probe gives low polarisation when free and higher when bound to something large.)
Sequence of Platelet-activating factor acetylhydrolase (Homo sapiens) (Q13093 whole entry, looked up): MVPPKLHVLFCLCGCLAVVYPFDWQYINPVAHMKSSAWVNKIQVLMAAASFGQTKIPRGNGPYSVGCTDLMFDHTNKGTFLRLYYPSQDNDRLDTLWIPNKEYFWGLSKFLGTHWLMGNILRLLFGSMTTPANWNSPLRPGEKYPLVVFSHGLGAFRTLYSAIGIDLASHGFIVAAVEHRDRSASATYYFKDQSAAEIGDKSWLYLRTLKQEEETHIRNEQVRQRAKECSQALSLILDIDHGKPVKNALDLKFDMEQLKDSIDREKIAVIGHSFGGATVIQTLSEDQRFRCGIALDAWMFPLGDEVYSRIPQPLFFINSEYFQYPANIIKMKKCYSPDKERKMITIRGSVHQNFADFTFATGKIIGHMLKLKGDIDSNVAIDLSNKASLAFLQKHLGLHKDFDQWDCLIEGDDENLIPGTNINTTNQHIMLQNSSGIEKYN
In the case of `Cc1ccc(S(=O)(=O)N2CCN(C(=O)COC(=O)c3c(C)cc(C)cc3C)CC2)c(C)c1`, the inhibition is 0.75%.

With `CC(=O)c1sc2nc(SCC(=O)N3CCCCC3)[nH]c(=O)c2c1C`, the inhibition is 13.1%.

Regarding `O=C(CCC1CCCCC1)Nc1cc(C(F)(F)F)ccc1N1CCOCC1`, the inhibition was 37.1% (active).

Regarding `Cc1ccc(-c2nn(-c3ccccc3)cc2/C=C2\SC(=S)N(CCCCCC(=O)O)C2=O)o1`, the inhibition was 31.3% (active).

Regarding `COC(=O)c1cc(S(=O)(=O)N2CCN(c3cc(C)ccc3C)CC2)c[nH]1`, the inhibition is -4.07%.

With `CC(=O)N1CCN(C(=O)c2cc(-c3ccc(C)o3)nc3ccccc23)CC1`, the inhibition was 41% (active).

As to `O=C(N[C@@H]1C/C=C\C[C@@H](CC(=O)N(CCO)Cc2ccccc2)C(=O)N[C@H](Cc2ccccc2)COC1=O)OCC1c2ccccc2-c2ccccc21`, the inhibition is 7.18%.

For `CCC(C)NC(=O)CSC1=Nc2ccccc2C2=NC(CCC(=O)NCc3ccco3)C(=O)N12` (stereo not given), the inhibition was 2.48%.

As for `COc1ccc(CNc2cc(C)cc(C)c2)cc1OC`, the inhibition was 0.82%.

As for `CCc1cccc(C)c1NC(=O)COC(=O)CC1CCCC1`, the inhibition was 31.2% (active).

As to `Cc1cc(C)cc(OCC(=O)Nc2ccc(N3CCOCC3)cc2N2CCOCC2)c1`, the inhibition is 4.92%.

Consider `CC(C)Oc1ccccc1C(=O)NC(CO)C(=O)O` (stereo not given), for which the inhibition was 2.51%.

As for `CCOC(=O)c1c(C)oc(C)c(C(=O)OCC)c1=O`, the inhibition was -1.33%.

As for `Cc1ccccc1CN1C[C@@H]2C[C@@H](c3cn(C)nc3-c3ccccc3)N3CCC[C@@]23C1=O`, the inhibition was 8.05%.

Consider `CCOc1cc(C(=O)N2CCc3cc(OC)c(OC)cc3C2)ccc1OC(F)F`, for which the inhibition was 11%.

As for `C=CCOc1ccc(/C=C2\SC(=S)N(CCC(=O)O)C2=O)cc1`, the inhibition is 10.2%.

With `O=C(COc1ccc(NC(=O)c2ccccc2[N+](=O)[O-])cc1)c1ccc(F)cc1`, the inhibition was 0.54%.

On to `CCCCNC(=O)C(C)N(CCN(C)C)C(=O)CCCN1C(=O)NC(c2ccc(Cl)cc2)C(C(=O)OCc2ccccc2)=C1C` (stereo not given), for which the inhibition is 8.55%.

Consider `CCn1c(SCC(=O)Nc2sc(C)c(C)c2C#N)nnc1C1CC1`, for which the inhibition is 1.95%.

For `Fc1ccccc1/C=C1\CCCC2=C1Nc1ncnn1C2c1ccccc1F` (stereo not given), the inhibition was 14%.

For the molecule `CCc1ccc(NC(=O)CN2C(=O)CSC2=O)cc1`, the inhibition was -3.77%.

As for `COc1ccc(Cn2nnc3c(=O)[nH]c(C4CCN(C(=O)c5ccccc5Cl)CC4)nc32)cc1`, the inhibition is 9.22%.

Turning to `O=C(Nc1cccc(F)c1)c1cc(-c2ccco2)nc2ccccc12`, the inhibition was 16%.

On to `COc1ccc(CCNC(=O)Cc2ccc(C)cc2)cc1OC`, for which the inhibition is 0.86%.

Regarding `O=C(COc1ccc(S(=O)(=O)NCCc2ccccc2)cc1)N1CCCC1`, the inhibition was 26.8% (active).

With `Cc1csc(SCC(=O)Nc2sccc2C#N)n1`, the inhibition is 11.3%.

Turning to `Cn1c(=O)c2c(ncn2CC(=O)N/N=C/c2cn[nH]c2-c2ccc(F)cc2)n(C)c1=O`, the inhibition was 1.61%.

As for `CC(=O)Nc1ccc(OCCC[n+]2cccc(C(=O)[O-])c2)cc1`, the inhibition was -0.37%.

With `Cc1ccc2cc(/C=N/Nc3ccc(C(=O)O)cc3)c(Cl)nc2c1`, the inhibition was 34% (active).

Turning to `CCN(CC)S(=O)(=O)c1ccc2[nH]cc(C(=O)NCCc3ccccc3)c(=O)c2c1`, the inhibition was -0.23%.

On to `COc1ccc(N2CC(C(=O)NCCN3C(=O)S/C(=C\c4cccnc4)C3=O)CC2=O)c(OC)c1` (stereo not given), for which the inhibition was 65.4% (active).

Consider `Cc1cccc(-n2c(C)cc(/C=N\NC(=O)c3cccs3)c2C)c1`, for which the inhibition was 22%.

As to `CCCCCCCC(=O)OC(CN1CCCCCC1)CN1CCCC1=O` (stereo not given), the inhibition was -5.64%.

As to `COc1ccc(/C=C(\NC(=O)c2ccccc2)C(=O)NCCN2CCOCC2)cc1OC`, the inhibition is 4.35%.

Regarding `CN(C)[C@@H]1C(=O)C(C(N)=O)=C(O)[C@@]2(O)C(=O)C3=C(O)c4c(O)ccc(Cl)c4[C@@H](O)[C@H]3C[C@@H]12`, the inhibition is 49.4% (active).

Consider `Cc1ccc(CSc2nsc(C)c2C#N)cc1`, for which the inhibition was 8.61%.

For the molecule `Cc1ccsc1/C=N/Nc1ccc(Cl)nn1`, the inhibition is 8.65%.

`O=S(=O)(Nc1ncnc2sccc12)c1cccc(F)c1`: the inhibition is 12.2%.

In the case of `COCCNc1cc(-c2ccccc2)nc2cc(-c3cccc(F)c3)nn12`, the inhibition was -13.5%.

With `CC(C)(C)OC(=O)NCCCC1=CC2=CC(=O)C(C)(OC(=O)c3ccco3)C(=O)C2=CO1` (stereo not given), the inhibition is 33.5% (active).

On to `CC1=CC=CC2=N/C(=N\S(=O)(=O)c3ccc(F)cc3F)c3ccccc3CN12`, for which the inhibition is 1.76%.

As to `CN(Cc1cccs1)C(=O)CN1C(=O)c2ccccc2S1(=O)=O`, the inhibition is 4.08%.

In the case of `O=C(Cc1ccccc1)NC(=S)Nc1ccc(N2CCCCC2)cc1`, the inhibition is 28.6% (active).

For the molecule `Nn1c(SCC(=O)NC2CCCc3ccccc32)nnc1C1CC1` (stereo not given), the inhibition was -1.35%.

With `C=CC[C@@H](CC(=O)N[C@@H](CO)Cc1ccccc1)C(=O)NCCOC(=O)[C@@H](CC=C)CC(=O)OC(C)(C)C`, the inhibition is 1.4%.

Consider `COc1cc(/C=N/NC(=O)c2cc(C)n(-c3ccc(F)cc3)c2C)cc(OC)c1O`, for which the inhibition was 9.67%.

For `COCCOC(=O)c1sc(=S)n(CCOC)c1N`, the inhibition was 27.2% (active).

In the case of `CCOC(=O)C1CCN(Cc2coc3ccc(Cl)cc3c2=O)CC1`, the inhibition is -3.13%.

As for `COC/C=C/C1=CC2=CC(=O)C(C)(OC(=O)CCC(=O)OC)C(=O)C2=CO1` (stereo not given), the inhibition is 32.3% (active).

On to `COC(=O)[C@]1(C)CCC[C@@]2(C)C3CC[C@]4(OC(C)=O)C[C@@]3(CCC21)CC4=NO` (stereo not given in full), for which the inhibition is -4.31%.

With `Cc1ccc(Nc2c(F)c(F)c(F)c(F)c2C(=O)O)c(C)c1`, the inhibition is 8.5%.

Turning to `C/C(=N/N1CCN(Cc2cccc3ccccc23)CC1)c1cccnc1`, the inhibition is -3.57%.

For `CC1CCCCC1NC(=O)COC(=O)Cc1ccc(Br)cc1` (stereo not given), the inhibition is 23.6%.

Turning to `O=C(N/N=C\c1cccnc1)c1cc(-c2ccccc2)nc2c(Cl)cccc12`, the inhibition was -1.21%.

As for `Nc1scc(-c2ccncc2)c1Cl`, the inhibition is 5.7%.

For `CCCCn1c(N)c(N(CC(C)C)C(=O)c2cnc(C)cn2)c(=O)[nH]c1=O`, the inhibition is 7.57%.

For `O=C(N/N=C\c1cc(Br)c(Br)o1)C1COc2ccccc2O1` (stereo not given), the inhibition is -1.47%.

In the case of `CCN1C(=O)/C(=C2/Sc3ccccc3N2CCCS(=O)(=O)O)SC1=S`, the inhibition is 28.1% (active).

On to `CCOC(=O)C1(Cc2ccc(Cl)cc2)CCN(C(=O)C2=NNC(=O)CC2)CC1`, for which the inhibition is 1.54%.

As for `Cc1ccc(CNC(=O)COc2ccc(S(=O)(=O)NC(C)C)cc2)cc1`, the inhibition is -3.29%.

Take `Cc1sc2nc(CSCC(=O)NC3CCCCC3)[nH]c(=O)c2c1C`: the inhibition was 9.75%.

On to `COc1cc(CNC2CCCC2)c(Br)cc1OCc1ccccc1`, for which the inhibition was 1.42%.

As for `Cc1cc(S(=O)(=O)NC2CCCCC2)ccc1OCC(=O)NCc1cccnc1`, the inhibition is 8.28%.

Consider `Cn1c(SCC(=O)Nc2ccc(N3CCOCC3)cc2)nnc1C(F)(F)F`, for which the inhibition was -4.91%.

For the molecule `Cc1ccc(NC(=O)C2CC(=O)N(c3ccc4c(c3)OCCO4)C2)cc1S(=O)(=O)N1CCCCCC1` (stereo not given), the inhibition is 0.97%.

With `Cc1ccc(O/C=C2\OC(=O)c3ccccc32)cc1`, the inhibition was -0.55%.

On to `Cc1cc(C)c2c(Cn3ccnc3)cc(=O)oc2c1`, for which the inhibition is -1.95%.

With `CC(C)(C)OC(=O)C[C@H]1C/C=C\C[C@@H](CC(=O)N[C@H](CO)Cc2ccccc2)C(=O)NC[C@@H](c2ccccc2)OC1=O`, the inhibition is 1.87%.

Consider `CC(C)Nc1ccc(-n2nc3ccccc3[n+]2[O-])cc1`, for which the inhibition was -0.33%.

As for `C=CCn1cnc2scc(-c3ccccc3)c2c1=O`, the inhibition was 0.46%.

The record behind these values is PubChem BioAssay AID463082 (The Scripps Research Institute Molecular Screening Center, 2010).
